# The supplement of paper PMC10515830
# Where a name gives a salt, the structure may show the parent alone.
# What was measured:
# Details in all cases: 10 µM; exposure time 6 h
# [1] = tested on: Danio rerio larvae (5 dpf); test: difference in excitability vs DMSO (percentage points); higher = more excitable than DMSO
# Method in brief: (§1)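 Wild-type 5 dpf zebrafish larvae in 96-well plates were given 100 µL egg water containing library compound at 10 µM final for 6 h. After 3 h of exposure, plates at 28.5 ℃ were photographed every 6 s during a 3-h programme of moving lines and 100 ms, 400Hz tones. Z-LaP Tracker (a DeepLabCut model) quantified each behaviour, averaged over 48 larvae per compound. Values are the compound mean minus the DMSO-vehicle control, in percentage points.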
# [2] = tested on: Danio rerio larvae (5 dpf); test: difference in startle response vs DMSO (percentage points); higher = stronger startle than DMSO
# Method in brief: as §1
# [3] = tested on: Danio rerio larvae (5 dpf); test: difference in activity during first hour vs DMSO (percentage points); higher = more activity than DMSO
# Method in brief: as §1
# [4] = tested on: Danio rerio larvae (5 dpf); test: difference in habituation to acoustic stimuli vs DMSO (percentage points); higher = more habituation than DMSO
# Method in brief: as §1
# [5] = tested on: Danio rerio larvae (5 dpf); test: difference in combined optomotor response to red, green and blue moving lines vs DMSO (percentage points); higher = stronger optomotor response than DMSO
# Method in brief: as §1
SMILES,difference in excitability [1],difference in startle response [2],difference in activity during first hour [3],difference in habituation to acoustic stimuli [4],difference [5]
Clc1ccc(CSC(Cn2ccnc2)c2ccc(Cl)cc2Cl)cc1 (stereo not given) [Sulconazole (nitrate)],11.3,-12.7,-17.2,-12,-16.4
Cc1ccc(Nc2nccc(N(C)c3ccc4c(C)n(C)nc4c3)n2)cc1S(N)(=O)=O [Pazopanib],3.47,-4.32,-7.88,0.185,1.79
OCCN1CCN(CCCN2c3ccccc3Sc3ccc(C(F)(F)F)cc32)CC1 [Fluphenazine (hydrochloride)],23.3,5.93,15.6,-10.4,-5.63
C[C@H](N)[C@H](O)c1cccc(O)c1 [Metaraminol (tartrate)],3.23,5.35,-15.4,-0.886,-6.91
NCc1ccc(S(N)(=O)=O)cc1 [Mafenide],3.79,7.01,4.01,0.954,0.998
COCCOC(=O)C1=C(C)NC(C)=C(C(=O)OC(C)C)C1c1cccc([N+](=O)[O-])c1 (stereo not given) [Nimodipine],7.48,-6.36,11.8,-10.8,-14.5
CCN(CCO)CCCC(C)Nc1ccnc2cc(Cl)ccc12 (stereo not given) [Hydroxychloroquine (sulfate)],10.2,0.589,-2.91,4.81,-3.68
CCS(=O)(=O)N1CC(CC#N)(n2cc(-c3ncnc4[nH]ccc34)cn2)C1 [Baricitinib],7.57,-3.92,10.9,-5.36,5.99
CO/N=C(\C(=O)N[C@@H]1C(=O)N2C(C(=O)O)=C(CSc3nc(=O)c(O)nn3C)CS[C@H]12)c1csc(N)n1 [Ceftriaxone (sodium salt hydrate)],3.71,4.15,12,-2.08,8.58
C[C@]12C=CC(=O)C=C1CC[C@@H]1[C@@H]2C(=O)C[C@@]2(C)[C@H]1CC[C@]2(O)C(=O)CO [Prednisone],14.1,2.97,-14.4,6.62,-4.57
Cc1ccc(C(=O)c2ccc(CC(=O)O)n2C)cc1 [Tolmetin (sodium salt hydrate)],-2.25,2.51,13.8,1.94,7.94
CC(CCc1ccccc1)NCC(O)c1ccc(O)c(C(N)=O)c1 (stereo not given) [Labetalol (hydrochloride)],3.49,0.137,5.09,3.73,-2.36
CC(Oc1c(Cl)cccc1Cl)C1=NCCN1 (stereo not given) [Lofexidine (hydrochloride)],5.84,4.45,2.08,0.884,10.9
O=C(O[C@H]1CN2CCC1CC2)N1CCc2ccccc2[C@@H]1c1ccccc1 [Solifenacin (succinate)],3.16,-8.09,25.6,-1.09,1.96
C=C1CC[C@H](O)C/C1=C/C=C1\CCC[C@]2(C)[C@@H]([C@H](C)/C=C/[C@H](C)C(C)C)CC[C@@H]12 [Vitamin D2],3.72,-5.12,3.16,2.67,8.48
CCCCCCCCCCCCCCCCCCCCCCO [Docosanol],3.23,1.61,-0.528,-2.06,0.854
CC(=O)OCC(=O)[C@@]1(O)CC[C@H]2[C@@H]3CCC4=CC(=O)CC[C@]4(C)[C@@]3(F)[C@@H](O)C[C@@]21C [Fludrocortisone Acetate],-4.21,4.97,-1.84,0.633,1.96
CC[C@H]1OC(=O)[C@H](C)[C@@H](O[C@H]2C[C@@](C)(OC)[C@@H](O)[C@H](C)O2)[C@H](C)[C@@H](O[C@@H]2O[C@H](C)C[C@H](N(C)C)[C@H]2O)[C@](C)(O)C[C@@H](C)CN(C)[C@H](C)[C@@H](O)[C@]1(C)O [Azithromycin],19.6,2.02,-4.37,-3.98,-0.0441
CCc1ccc(CCOc2ccc(CC3SC(=O)NC3=O)cc2)nc1 (stereo not given) [Pioglitazone (hydrochloride)],12.4,-4.66,-15.3,6.03,3.69
O=C1CCc2ccc(OCCCCN3CCN(c4cccc(Cl)c4Cl)CC3)cc2N1 [Aripiprazole],14.5,5.72,12.4,-8.81,-3.23
CCN(CC)C(=O)C1(c2ccccc2)CC1CN (stereo not given) [Milnacipran (hydrochloride)],16,-4.41,-15.2,1.78,-3.7
CC(C)(O/N=C(\C(=O)N[C@@H]1C(=O)N2C(C(=O)[O-])=C(C[n+]3ccccc3)CS[C@H]12)c1csc(N)n1)C(=O)O [Ceftazidime (hydrate)],-0.0444,0.0878,3.86,0.293,4.55
C[C@H](CS)C(=O)N1CCC[C@H]1C(=O)O [Captopril],1.66,-4.09,-5.55,-3.07,1.64
N[C@@H](Cc1cc(I)c(Oc2cc(I)c(O)c(I)c2)c(I)c1)C(=O)O [L-Thyroxine],12.1,-4.02,7.61,-1.15,1.95
N[C@@H]1CONC1=O [D-Cycloserine],6.37,-2.86,4.38,-2.22,10.3
